# Reference: ChEMBL document CHEMBL4513216, “Probing the Open Global Health Chemical Diversity Library for Multistage-Active Starting Points for Next-Generation Antimalarials” (ACS Infect Dis, 2020)
# Screen size: about 69,000 compounds; about 8,600 (12%) showed an effect of 50% or more. The full list was thinned out, with strong results kept by preference.
# System: Plasmodium berghei
# Assay: Screen against P. berghei liver stage (PbLuc), transformed with Luciferase, at 10uM
# Assay type: functional, HepG2
# Details: tested at 10 uM
row,Structure (SMILES),INHIBITION [%]
1,O=C(CCC(F)(F)F)N1CCN(Cc2ccncc2)[C@@H]2CS(=O)(=O)C[C@@H]21,42.1
2,Cc1nc(CN2CCCn3cnc(COCC4CC4)c3C2)cs1,4.02
3,Cc1cc(C)cc(NC(=O)Nc2c(O)c3ccccc3oc2=O)c1,59.8
4,CN1CCC/C1=N\S(=O)(=O)c1ccc(NC(=O)c2ccco2)cc1,-67.3
5,CCN(C(C)=O)C1CCN(c2nccc(CCC(F)(F)F)n2)C1 (stereo not drawn),48.5
6,Cc1n[nH]c(C)c1NC(=O)CN1CCCC1Cn1cncn1 (stereo not drawn),30
7,Cc1ncc(CN(C)c2nc3c(cnn3C(C)(C)C)c(=O)[nH]2)s1,30.8
8,COc1cc(CN(C)Cc2cccnc2)c(SC)cc1OC,54.7
9,CC(C)CN1CCc2[nH]cnc2C12CCN(C(=O)c1ccc[nH]1)CC2,33.4
10,CC(CNCc1ccc(Cl)cc1)Oc1ccccn1 (stereo not drawn),11.4
11,Cc1nc(CNCC2Cn3nncc3CO2)cs1 (stereo not drawn),5.89
12,O=C(CCc1nc(-c2ccsc2)no1)NCC1CCN(C2CC2)C1 (stereo not drawn),69
13,COCCN(Cc1ccc(C)cc1)Cc1nccn1C,43.4
14,COc1ccc(CCNC(=O)NCC(O)c2cccc(F)c2)cc1 (stereo not drawn),12.7
15,CN1CC(c2ccccc2)CC12CCN(C(=O)c1cccnc1)CC2 (stereo not drawn),51.2
16,Cc1cc2nc(SCC(=O)N3CCCC3)n(Cc3ccco3)c(O)c-2n1,34.2
17,CN(Cc1ncc[nH]1)C(=O)C(C)(C)NC(=O)c1cccs1,9.79
18,CCC[C@@H]1CN(Cc2ccccc2OC(F)(F)F)C[C@H]1NC(C)=O,19.7
19,O=C(C1CC=CC1)N1C[C@@H](OCc2cccnc2)[C@H]2OCCC[C@H]21,0.72
20,Cc1cccc(CN2CCN(C(=O)c3cc(C4CC4)[nH]n3)CC2)c1,-24.2
21,CC(C)(O)c1cn(C2CCN(C(=O)CCc3ccncc3)CC2)nn1,23.9
22,CCN(C1CCN(Cc2ncc(C(C)(C)C)o2)CC1)S(C)(=O)=O,50.8

row,Structure (SMILES),INHIBITION [%]
1,Cc1ccsc1CNC(=O)NC(C)c1ccc2c(c1)CCC(=O)N2 (stereo not drawn),-121
2,CC(=O)N(Cc1ncc(C(C)C)o1)C1CCN(Cc2cc(C)on2)C1 (stereo not drawn),2.7
3,CN1CC2(CCCN(c3nc(N)nc4c3CCCC4)C2)OC1=O (stereo not drawn),45.6
4,O=C([C@H]1C[C@H]2OCC[C@H]2N(CC2CC2)C1)N1CCCC1,82.2
5,Cc1nn(-c2ncccn2)c2c1C(c1cnn(C)c1C)SCC(=O)N2 (stereo not drawn),27.6
6,CC(CN1CCOC1=O)NC(=O)c1cccc(Cl)c1Cl (stereo not drawn),-28.9
7,O=C(NCC1CC2(CO1)CN(c1ncccn1)C2)C1CCC1 (stereo not drawn),27.6
8,Cc1noc(C)c1CNC(=O)N1CCCC(C)CC1 (stereo not drawn),-30.6
9,OCC1CCC2(CC1)CN(Cc1ccsc1)Cc1ccccc1O2 (stereo not drawn),51.5
10,O=C(Nc1ccc(-c2cnc(NCCO)nc2)cc1)[C@@H]1CCCCN1,23.4
11,CN(C)C(=O)N1C[C@@H]2COC[C@]2(CNS(C)(=O)=O)C1,14.2
12,Cc1ccccc1CSc1nc(N)cc(N2C[C@H](O)[C@@H](N(C)C)C2)n1,58.2
13,CCc1nc2n(n1)CC(NCc1nc(-c3ccccn3)no1)CC2 (stereo not drawn),4.45
14,COc1cccc2c(C)c(C(=O)N3CCNCC3C(N)=O)[nH]c12 (stereo not drawn),24.35
15,Cc1cc(C)cc(N2CC(c3nnc(N)s3)CC2=O)c1 (stereo not drawn),-11.4
16,CC(=O)Nc1ccc(CNC(=O)CNCc2snnc2C)cc1,52.2
17,O=C1COc2cc(C(=O)NCc3ccc(Cl)s3)ccc2N1,16.8
18,CCn1cc2[nH]c(OC)c(CNC(=O)C3CCCN(C)C3)cc-2c1=O (stereo not drawn),34.4
19,Cc1cc(C)n(C2=NC(NCCCO)c3c(sc4c3CCCC4)N2)n1 (stereo not drawn),79.7
20,CC(C)c1sc(Br)nc1C(=O)NCc1ccncc1,45.3
21,CC(=O)NCCn1ccc(-c2ccccn2)n1,-13
22,Cc1csc(CNC(=O)NC2CCCc3c2cnn3CCO)n1 (stereo not drawn),14

row,Structure (SMILES),INHIBITION [%]
1,Cc1cc(S(C)(=O)=O)c(C)c(S(=O)(=O)NC2CCCC2)c1,-1.28
2,COc1ccc(-c2nc(CN3CCc4cncnc4C3)no2)cc1,5.72
3,Cc1ccsc1C(=O)N1CCc2ncnc(NC(C)C)c2CC1,19.4
4,CC(=O)NCC(=O)N1Cc2nccn2CC(CN2CCCC2)C1 (stereo not drawn),28.4
5,Cc1noc(-c2ccc(N(C)Cc3cccnc3)nc2)n1,28.7
6,CC(C)C(=O)NC1CCCN(C(=O)c2ccc(O)c(Cl)c2)C1 (stereo not drawn),66.2
7,Cc1cc(C)n(C2CCN(c3ncnc4c3CCNCC4)C2)n1 (stereo not drawn),42.1
8,COCc1noc(Cn2c(=O)[nH]c3ccccc32)n1,74
9,Cn1cccc1C(O)CNS(=O)(=O)c1ccccc1Br (stereo not drawn),-29.2
10,CCC(Nc1nc(C(C)C)nc2c1cnn2C)c1ccncc1 (stereo not drawn),48
11,CCOc1cc(C)nc(N2CCN(C(=O)c3cc(C)on3)CC2)n1,19.4
12,CC(C)C(=O)N1CCCC1c1nc(N(C)C)ncc1-c1ccc(Cl)cc1 (stereo not drawn),26.7
13,O=C1CCCN1Cc1nnc2n1CCN(Cc1ccoc1)CC2,33.2
14,C[C@@H]1CN(C(=O)CCCN2CCOCC2)C[C@@]1(O)C1CC1,37.7
15,O=C(Cc1cc(-c2ccc3c(c2)OCCO3)on1)NCc1ccccn1,70
16,O=c1c(-c2ccnc(N3CCCC[C@@H]3CO)n2)cnc2sccn12,35.2
17,COC(=O)C(NC(=O)CCOC(C)C)c1cc(F)ccc1F (stereo not drawn),-19.9
18,c1ccc(CN2CCc3ncnc(-c4ccsc4)c3CC2)nc1,19.9
19,CS(=O)(=O)N1CCC2(CC1)CN(CC1CC1)CC21CCNC1=O (stereo not drawn),3.81
20,Cc1cnccc1NCCNC(=O)C1CCCN(Cc2ccco2)C1 (stereo not drawn),24.3
21,CCOCc1cnc2n1CCN(C(=O)C1=CCCC1)C2C (stereo not drawn),5.96
22,Cc1cccc(CN2C[C@@H]3OCCN(S(=O)(=O)N(C)C)[C@@H]3C2)c1,-7.94

row,Structure (SMILES),INHIBITION [%]
1,Cc1csc(C(Cc2cccs2)NCc2cc3c(cc2C)OCO3)n1 (stereo not drawn),45.45
2,COCCN1C(=O)[C@]2(CC[C@@H]3CN(C(=O)NC4CCCC4)C[C@@H]32)N=C1C,20.2
3,O=C(NCc1ccoc1)c1ccc(C2CCCN2CC2CCOCC2)s1 (stereo not drawn),22.7
4,Cc1cnn(CC2CCCN2Cc2coc(-c3ccc(F)cc3)n2)c1 (stereo not drawn),69.7
5,CCn1cc(CN2CCCN(C(=O)c3sccc3OC)CC2)cn1,-34
6,CCCC(=O)NC(C)c1nnc2n1CCC2 (stereo not drawn),3.73
7,C[C@@H]1CN(CC(C)(C)N2CCOCC2)C[C@@]1(O)C1CC1,54.5
8,O=C(NC1CC1)C1CCN(c2snc3ccccc23)CC1,37.9
9,O=C(NC1CCCOc2cc(Cl)ccc21)c1ccc(=O)[nH]n1 (stereo not drawn),-10.9
10,CCN1CCCC1CNCc1cc2cc(OC)ccc2[nH]c1=O (stereo not drawn),72.2
11,Cc1ccc(CNCC2Cn3nncc3CO2)o1 (stereo not drawn),43.9
12,CN(C)C(=O)COC[C@]12COC[C@H]1CN(CCc1ccccc1)C2,24.3
13,O=C(CCc1cc2n(n1)CCCN(C(=O)c1ccncc1)C2)NC1CC1,43.2
14,Cc1ccc(N[C@@H]2CN(Cc3cc(C)on3)C[C@@H]3CCCO[C@@H]32)nn1,-24.1
15,N#Cc1ccccc1N1CCCN(C(=O)CCc2ccsc2)CC1,19.2
16,Cc1cccc(CN2CCCC3(CCN(CC(=O)N(C)C)C3=O)C2)n1 (stereo not drawn),27.6
17,O=C(NCCO)c1coc(CN2CCN(c3ccccc3F)CC2)n1,26.9
18,CCN(CC)C(CNC(=O)c1cccnc1-n1cncn1)c1ccsc1 (stereo not drawn),21.1
19,CNC(=O)[C@H]1C[C@@H]2CN(S(=O)(=O)c3ccc(C)cc3)C[C@@H]2N1C,-10.3
20,CCOC(=O)C1CCN(Cc2csc(-c3ccc(C)o3)n2)CC1,0.914
21,Cc1cnn(CCCNC(=O)NCCS(=O)(=O)Nc2ccccc2)c1,-4.4
22,Fc1cccc(-c2nnn3c2COC(CNc2ncccn2)C3)c1 (stereo not drawn),54.4

row,Structure (SMILES),INHIBITION [%]
1,O=C(CN1C[C@H]2CC(OCc3ccccc3)C[C@H]2C1)N1CCOCC1 (stereo partly drawn),-2.09
2,CCCc1cc(C(=O)N(Cc2cccnc2)Cc2cccnc2)[nH]n1,6.28
3,NC(=O)COc1cccc(Cn2cccn2)c1,-24.9
4,COCCN(C)C(=O)Nc1cc2c(cc1SC)OCCO2,-34
5,O=C(c1cn(-c2ccccc2)nn1)N1CCCC(n2cccn2)C1 (stereo not drawn),-67.3
6,CC(C)C(C)NC(=O)Nc1ccc(F)c(C(N)=O)c1 (stereo not drawn),1.75
7,CCS(=O)(=O)N1CCC2(CC(=O)N(c3ccc4c(c3)OCO4)C2)C1 (stereo not drawn),-30.6
8,CCN(Cc1ccncc1)S(C)(=O)=O,14.3
9,CC(=O)N1CCN(Cc2ccccn2)CC2(CC(=O)N(C)C2)C1 (stereo not drawn),14.1
10,CC(C)Cc1ncc2c(n1)CN(c1nc3ccccc3cc1CO)C2,33.9
11,CC(C)OCC(=O)N1CCC(c2ncncc2-c2ccnc(N)c2)C1 (stereo not drawn),8.12
12,CCC1CN(CCNS(C)(=O)=O)c2ccccc2O1 (stereo not drawn),-4.46
13,CC(C)CNC(=O)c1c(-n2cnnn2)sc2c1CCC2,14.2
14,CC1c2ncc(COCC3CCOCC3)n2CCN1C(=O)c1ccco1 (stereo not drawn),47.2
15,O=C(N1CCOCC1)[C@@]12CCO[C@@H]1CCN(CC1CCC1)C2,22.2
16,CN1CCc2[nH]nc(C(=O)N3CCC4(CCCO4)CC3)c2C1,71.2
17,CN(Cc1nc(C2CC2)no1)C1CCCN(c2cccnn2)C1 (stereo not drawn),53.5
18,CN(Cc1ccco1)C(=O)C1CCCc2ccccc21 (stereo not drawn),50.5
19,CCOCCC(=O)N1CCCC(c2ncc[nH]2)C1 (stereo not drawn),48.1
20,O=C(NCC1(c2ccc(F)cc2)CCCC1)N1CCOC(CO)C1 (stereo not drawn),-14.3
